Measurements published in PubChem BioAssay (NCATS).
Inconclusive results are not listed. Active and inactive are the calls of the source. The call rests on the fitted dose curve; in most records, active means well fitted cell-killing curve with a large enough effect; inconclusive means small, poorly fitted or top-dose-only effect, or effect the other way; inactive means flat fitted curve, though single readings scatter.

What follows are compounds tested on PA-1 (assay: Primary qHTS to identify gynecologic anti-cancer compounds using libraries of approved drugs and bioactive compounds (AID 1345084; further: nearly all actives have a fitted effect of over 55% in size)). Conditions: Gynecologic cancer cell panel viability, ATPlite luminescence, 48 h; series mostly up to 57.5 µM; activity change, negative = cytotoxicity: at the top concentration.
How it was run: (§1)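 Five-concentration response, 48 h; readout is ATP-driven luciferase luminescence.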
On the % scale 0 is the no-effect control and ±100 the full control effect.

Q: Which “activity change, negative = cytotoxicity” value does the source give for `FC(F)(F)c1ccc(N2CCNCC2)nc1Cl` here?
A: -0.635% (inactive)

Q: With `C[C@@H](CN1CCC(n2c(=O)[nH]c3cc(Br)ccc32)CC1)NC(=O)[C@@H]1C[C@H]1c1ccccc1` as the compound, how does the “activity change, negative = cytotoxicity” value read?
A: -6.19% (inactive)

Q: For `O=C(NCCN1CCC2(CC1)C(=O)NCN2c1cccc(F)c1)c1ccc2ccccc2c1`, which “activity change, negative = cytotoxicity” value is on record?
A: 3.74% (inactive)

What follows are compounds tested on Tov-21-G in the same assay as above. Conditions: Gynecologic cancer cell panel viability, ATPlite luminescence, 48 h; series mostly up to 57.5 µM; activity change, negative = cytotoxicity: at the top concentration.
How it was run: as §1

Q: For `C=CC(C)(C)C12C=C(O)C(=O)N3/C(=C\c4cnc[nH]4)C(=O)NC31N(OC)c1ccccc12` (configuration not stated), which “activity change, negative = cytotoxicity” value is on record?
A: -16.8% [at 25.3 µM] (inactive)

Q: With `FC(F)(F)c1ccc(N2CCNCC2)nc1Cl` as the compound, how does the “activity change, negative = cytotoxicity” value read?
A: -2.36% (inactive)

Q: For `C[C@@H](CN1CCC(n2c(=O)[nH]c3cc(Br)ccc32)CC1)NC(=O)[C@@H]1C[C@H]1c1ccccc1`, which “activity change, negative = cytotoxicity” value is on record?
A: 2.66% (inactive)

Q: `O=C(NCCN1CCC2(CC1)C(=O)NCN2c1cccc(F)c1)c1ccc2ccccc2c1` was tested. Which “activity change, negative = cytotoxicity” value did it give?
A: -4.67% (inactive)

Q: `CN(C(=O)CN1C(=O)COc2cc(Cl)c(Cl)cc21)[C@@H](CN1CCCC1)c1ccc(-c2cccc(C(N)=O)c2)cc1` was tested. Which “activity change, negative = cytotoxicity” value did it give?
A: 2.69% (inactive)

What follows are compounds tested on Tov112D in the same assay as above. Conditions: Gynecologic cancer cell panel viability, ATPlite luminescence, 48 h; series mostly up to 57.5 µM; activity change, negative = cytotoxicity: at the top concentration.
How it was run: as §1

Q: Which “activity change, negative = cytotoxicity” value does the source give for `C=CC(C)(C)C12C=C(O)C(=O)N3/C(=C\c4cnc[nH]4)C(=O)NC31N(OC)c1ccccc12` (configuration not stated) here?
A: -24% [at 25.3 µM] (inactive)

Q: For `FC(F)(F)c1ccc(N2CCNCC2)nc1Cl`, which “activity change, negative = cytotoxicity” value is on record?
A: 4.21% (inactive)

Q: Which “activity change, negative = cytotoxicity” value does the source give for `C[C@@H](CN1CCC(n2c(=O)[nH]c3cc(Br)ccc32)CC1)NC(=O)[C@@H]1C[C@H]1c1ccccc1` here?
A: -26.2% (inactive)

Q: With `O=C(NCCN1CCC2(CC1)C(=O)NCN2c1cccc(F)c1)c1ccc2ccccc2c1` as the compound, how does the “activity change, negative = cytotoxicity” value read?
A: 0.0037% (inactive)
